Most compounds without a hit are left out; they make up all but 18% or so of the library.
TDP1 cell CPT: DT40-hTDP1 cell growth loss with CPT. chicken DT40 Tdp1-/-;hTDP1 cells + 20 nM CPT, ATP luminescence, 48 h. Potency, µM (titrated, usually from 46.2 µM), without a hit: top-dose activity change, negative = growth inhibition, most hits filed as inhibitors. 12% of 420,000 active; also: potency is read from the fitted curve at half-maximal effect; nearly all actives have a fitted effect of over 55% in size
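Cell growth measured by CellTiter-Glo luminescence after a minimum 48 h, 37 C compound exposure with 20 nM CPT in Tdp1-knockout DT40 cells stably expressing hTDP1, seeded 400/well; qHTS titration format.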
Six1-Eya2 blk: inhibitors of human Six1/Eya2 interaction; 0.56% of 360,000 active; AlphaScreen GST-Six1/His-Eya2 binding, biochemical; hits give low values; activity change, % (no concentration beside the values); AID 651725; Q15475+O00167; in the data active = activity change below about -65%; inconclusive = mostly about -30% to -63%
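Homogeneous AlphaScreen proximity assay pairing GST-Six1 with His-tagged Eya2 (added as 5X mix: 250 nM and 500 nM) in 50 mM Tris pH 8.0, 300 mM NaCl, 1 mM TCEP. Glutathione donor and nickel acceptor beads; 1 h, 37 °C, dark.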
TDP1 block: TDP1 (human) enzyme inhibition; recombinant TDP1, AlphaScreen DNA substrate cleavage; Potency, µM (doses to about 130 µM), for the others: at the top dose activity change, negative = inhibition, usual class: inhibitors; 0.28% of 350,000 active; AID 485290; also: potency is read from the fitted curve at half-maximal effect; nearly all actives have a fitted effect of over 40% in size
Target sequence (Q9NUW8 whole entry, looked up): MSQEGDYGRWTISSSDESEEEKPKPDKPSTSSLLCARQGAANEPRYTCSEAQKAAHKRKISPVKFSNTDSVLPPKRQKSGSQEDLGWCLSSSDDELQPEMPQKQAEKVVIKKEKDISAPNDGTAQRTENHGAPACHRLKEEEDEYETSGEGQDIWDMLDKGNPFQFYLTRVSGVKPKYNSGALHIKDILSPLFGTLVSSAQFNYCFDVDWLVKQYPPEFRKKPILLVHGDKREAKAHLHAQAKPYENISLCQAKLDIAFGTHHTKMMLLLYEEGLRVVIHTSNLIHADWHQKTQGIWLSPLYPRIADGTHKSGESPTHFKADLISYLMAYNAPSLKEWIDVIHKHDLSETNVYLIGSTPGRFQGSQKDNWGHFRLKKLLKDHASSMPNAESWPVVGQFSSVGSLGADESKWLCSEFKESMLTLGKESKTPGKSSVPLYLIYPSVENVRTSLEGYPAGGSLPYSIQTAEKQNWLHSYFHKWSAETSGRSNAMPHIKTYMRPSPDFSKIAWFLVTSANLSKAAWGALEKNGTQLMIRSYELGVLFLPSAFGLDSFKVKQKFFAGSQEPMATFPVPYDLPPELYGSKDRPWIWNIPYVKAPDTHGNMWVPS
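AlphaScreen read-out: signal falls as enzyme removes the 3' tyrosine-FITC from a 5'-biotinylated DNA oligo (15 nM, 5 min, RT). Enzyme was E. coli-made recombinant Tdp1 at 1 nM, exposed to compound for 15 min beforehand; beads 10 ug/ml, 10 min.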
IL-1B inflam inh: inhibitors of inflammasome signaling (IL-1 beta secretion); THP-1 LPS/ATP IL-1B secretion, AlphaLISA, 16 h; hits give low values; activity change, % at 57.5 µM; 4.7% of 360,000 active; in the data active = activity change below about -50%; inconclusive = mostly about -30% to -49%
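THP-1 cells pretreated 1 hr with compounds (up to 57.5 uM final), then stimulated with LPS (250 ng/mL final) plus ATP (1.25 mM final); secreted IL-1B measured by AlphaLISA after 16 hr, decreased signal indicating inhibition.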
DT40 TDP1 no CPT: qHTS for Inhibitors of human tyrosyl-DNA phosphodiesterase 1 (TDP1): qHTS in cells in absence of CPT; DT40 Tdp1-/- hTDP1 cells, no CPT, ATP luminescence, 48 h; Potency, µM (top dose mostly 46.2 µM), for the others: at the highest dose activity change, negative = growth inhibition, actives largely listed as inhibitors; 15% of 420,000 active; also: potency is read from the fitted curve at half-maximal effect; nearly all actives have a fitted effect of over 55% in size
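Stably hTDP1-transfected Tdp1-null chicken DT40 cells were treated with library compounds minus camptothecin and grown for at least 48 hr at 37 °C, after which cellular ATP was quantified by luminescence.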
CtBP-E1A blk: CtBP/E1A binding inhibition | AID 651724 | activity change, % (no concentration beside the values) | AlphaScreen GST-E1A/His-CtBP binding, 1536-well; hits give low values | 0.49% of 340,000 active; in the data active = activity change below about -65%; inconclusive = mostly about -30% to -63%
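Steps: dispense buffer (Tris pH 8.0, NaCl 300 mM, TCEP 1 mM, BSA, Tween 20); add 5X protein mix (GST-E1A, His-CtBP, 125 nM each); pin 23 nL compound; 2 h at 37 °C, dark; add 5X beads (50 ug/mL); 1 h; read.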
* marks the source's active call; other numbers are inactive results. Unless noted, calls follow the shape of the dose curve; as a rule, active = well fitted curve in the direction sought with a large enough effect; inconclusive = small, poorly fitted or top-dose-only effect, or another doubt; inactive = no such curve, though single readings can be large; an effect the other way counts as inactive or inconclusive. % is scaled to controls: 0 for no effect and ±100 for the full control effect.

What do the screens show for `O=S(=O)(NCCc1nnc2ccc(SCc3ccc(C(F)(F)F)cc3)nn12)c1ccccc1`?
TDP1 cell CPT: 15µM*; TDP1 block: 0%; DT40 TDP1 no CPT: inconclusive

How did Cc1ccc(CNC(=O)CN(c2cc(C)cc(C)c2)S(=O)(=O)c2c(C)[nH]c(=O)[nH]c2=O)cc1 do in these assays?
TDP1 cell CPT: 0%; TDP1 block: 3%; DT40 TDP1 no CPT: -20%

How did Cc1ccc(NC(=O)c2sc3nc(-c4ccc(F)cc4)ccc3c2N)cc1F do in these assays?
TDP1 cell CPT: 12µM*; TDP1 block: 4%; DT40 TDP1 no CPT: 21µM*

How did Cc1ccc(S(=O)(=O)Nc2ccc3c(c2)OCCO3)c(C)c1NS(C)(=O)=O do in these assays?
TDP1 cell CPT: inconclusive; Six1-Eya2 blk: 1; TDP1 block: 2%; IL-1B inflam inh: 8; DT40 TDP1 no CPT: 10µM*; CtBP-E1A blk: 4

Results for CC(C)COc1ccc(-c2nn(-c3ccccc3)cc2CO)cc1 ?
TDP1 cell CPT: 21µM*; Six1-Eya2 blk: -3; IL-1B inflam inh: -11; DT40 TDP1 no CPT: inconclusive

Results for Cc1ccc(OCC(=O)Nc2ccc3c(c2)C(=O)NC3=O)c(C)c1 ?
TDP1 cell CPT: inconclusive; Six1-Eya2 blk: -12; TDP1 block: 2%; IL-1B inflam inh: 20; DT40 TDP1 no CPT: inconclusive; CtBP-E1A blk: -15

Results for O=C(c1ccc2c(c1)N(Cc1cccc(Cl)c1)C(=O)c1ccccc1S2(=O)=O)N1CCN(c2ccccn2)CC1 ?
TDP1 cell CPT: inconclusive; Six1-Eya2 blk: 10; TDP1 block: 6%; IL-1B inflam inh: -2; DT40 TDP1 no CPT: 13µM*

Results for COc1cc(/C=N/n2cnnc2)ccc1OCCSc1ccc(C)cc1 ?
TDP1 cell CPT: inconclusive; Six1-Eya2 blk: 10; TDP1 block: 4%; IL-1B inflam inh: -4; DT40 TDP1 no CPT: inconclusive; CtBP-E1A blk: -2

What do the screens show for `O=C(CN1C(=O)CSC1=O)Nc1ccccc1N1CCOCC1`?
TDP1 cell CPT: 1%; Six1-Eya2 blk: 1; TDP1 block: 4%; IL-1B inflam inh: 11; DT40 TDP1 no CPT: 3%; CtBP-E1A blk: 2

What do the screens show for `Cn1c(=O)c2[nH]c(N/N=C(/C#N)C(N)=O)nc2n(C)c1=O`?
TDP1 cell CPT: 5%; Six1-Eya2 blk: -10; TDP1 block: 5%; IL-1B inflam inh: -16; DT40 TDP1 no CPT: inconclusive; CtBP-E1A blk: -11

What do the screens show for `CC1(c2cccc3ccccc23)OC(=O)c2ccccc21` (stereo not drawn)?
TDP1 cell CPT: inconclusive; Six1-Eya2 blk: 4; IL-1B inflam inh: -16; DT40 TDP1 no CPT: inconclusive; CtBP-E1A blk: 0

How did c1ccc(-c2ccc(-n3ccnc3)cc2)cc1 do in these assays?
TDP1 cell CPT: 26µM*; Six1-Eya2 blk: -10; TDP1 block: 5%; IL-1B inflam inh: -24; DT40 TDP1 no CPT: inconclusive; CtBP-E1A blk: 9

Results for COC(=O)c1ccc(Cl)c(NS(=O)(=O)c2ccc3c(c2)OCCO3)c1 ?
TDP1 cell CPT: 5.2µM*; Six1-Eya2 blk: 2; TDP1 block: 2%; IL-1B inflam inh: 3; DT40 TDP1 no CPT: 4.1µM*; CtBP-E1A blk: -2

Results for Nc1ccc(N2CCN(c3ccc(Cl)c(Cl)c3)CC2)cc1 ?
TDP1 cell CPT: 12µM*; Six1-Eya2 blk: inconclusive; TDP1 block: 8%; IL-1B inflam inh: -6; DT40 TDP1 no CPT: 9.2µM*; CtBP-E1A blk: inconclusive

How did CC1(C(=O)Nc2ccccc2Br)CCN1C(=O)Cc1ccc(Cl)cc1Cl (stereo not drawn) do in these assays?
TDP1 cell CPT: 23µM*; Six1-Eya2 blk: -2; IL-1B inflam inh: -12; DT40 TDP1 no CPT: 16µM*; CtBP-E1A blk: 0

How did Cc1cccc(C)c1C(O)c1ncc(-c2cccc(C(F)(F)F)c2)[nH]1 (stereo not drawn) do in these assays?
TDP1 cell CPT: inconclusive; Six1-Eya2 blk: -7; IL-1B inflam inh: -26; DT40 TDP1 no CPT: inconclusive; CtBP-E1A blk: 0

What do the screens show for `Cc1ccc(OCCn2cc(C(=S)N3CCCC3)c3ccccc32)cc1C`?
TDP1 cell CPT: 8.2µM*; Six1-Eya2 blk: -24; TDP1 block: 8%; IL-1B inflam inh: -15; DT40 TDP1 no CPT: 4.1µM*; CtBP-E1A blk: -12

Results for COc1ccc(C2(c3ccc(OC)cc3)NC(=O)N(CC(=O)Nc3ccc(OC(F)F)cc3)C2=O)cc1 ?
TDP1 cell CPT: inconclusive; Six1-Eya2 blk: 4; TDP1 block: 6%; IL-1B inflam inh: inactive; DT40 TDP1 no CPT: 18µM*; CtBP-E1A blk: -6

Results for Cc1ccc(CSc2nnnn2C)cc1 ?
TDP1 cell CPT: -8%; Six1-Eya2 blk: 14; TDP1 block: 0%; IL-1B inflam inh: 0; DT40 TDP1 no CPT: -21%; CtBP-E1A blk: 11

Results for CC(=O)NCCc1nc2ccccc2n1CCOc1cccc(C)c1 ?
TDP1 cell CPT: inconclusive; Six1-Eya2 blk: 2; TDP1 block: 3%; IL-1B inflam inh: 4; DT40 TDP1 no CPT: inconclusive; CtBP-E1A blk: -9

Results for Cc1cc(/C=N/NC(=O)c2cccc(F)c2)c(C)n1-c1ccccc1 ?
TDP1 cell CPT: inconclusive; Six1-Eya2 blk: -2; TDP1 block: 7%; IL-1B inflam inh: -26; DT40 TDP1 no CPT: 29µM*

What do the screens show for `O=C(CCN1C(=O)/C(=C/c2ccccc2F)SC1=S)N[C@@H](CO)Cc1ccccc1`?
TDP1 cell CPT: inconclusive; Six1-Eya2 blk: -5; TDP1 block: 1%; IL-1B inflam inh: -99*; DT40 TDP1 no CPT: 16µM*; CtBP-E1A blk: -20

How did CCCNC(=O)/C=C/c1ccc(C(C)C)cc1 do in these assays?
TDP1 cell CPT: -19%; Six1-Eya2 blk: 17; TDP1 block: 3%; IL-1B inflam inh: -7; DT40 TDP1 no CPT: inconclusive; CtBP-E1A blk: 5

What do the screens show for `COc1ccccc1CSc1nc2n(n1)C(c1ccccc1)C(C(=O)Nc1ccc(C)cc1)=C(C)N2` (stereo not drawn)?
TDP1 cell CPT: 16µM*; TDP1 block: 1%; DT40 TDP1 no CPT: 23µM*

What do the screens show for `CCOC(=O)N1CCC(NC(=O)c2ccc3c(c2)N(C)CCS3)CC1`?
TDP1 cell CPT: inconclusive; Six1-Eya2 blk: 14; TDP1 block: 5%; IL-1B inflam inh: 9; DT40 TDP1 no CPT: inconclusive; CtBP-E1A blk: 37

Results for COc1cccc2sc(N(CCN(C)C)C(=O)c3ccc4c(c3)CCCC4)nc12 ?
TDP1 cell CPT: inconclusive; Six1-Eya2 blk: inconclusive; TDP1 block: 12%; IL-1B inflam inh: inactive; DT40 TDP1 no CPT: inconclusive; CtBP-E1A blk: -26

What do the screens show for `CCCCn1c(-c2ccco2)nc2ccccc2c1=O`?
TDP1 cell CPT: inconclusive; Six1-Eya2 blk: -6; TDP1 block: 0%; IL-1B inflam inh: 10; DT40 TDP1 no CPT: 16µM*; CtBP-E1A blk: -5

From PubChem BioAssay
